“And” between values parts separate entries of the source, which are not always exact repeats. Equal values may be shown once. Compounds without any hit were thinned out: in the full panel of roughly 79,000, 15% have a hit. More than one record can exist for a structure, and the calls need not agree. The source made the active and inactive calls. Cut-off read from the data, not from the text of the source: active = growth inhibition above about 70%; inactive = the rest.
test: NCI Yeast Anticancer Drug Screen. Data for the rad50 strain (AID 155);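 note: 0% = growth of vehicle-only cultures of the same strain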; settings: S. cerevisiae rad50 strain growth inhibition; at 50.0 µM (retest, dose inferred, filed as 5.0); stronger effect = higher value
Procedure, shortened: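 Genetically altered yeast (DNA repair pathway); compound treatment; growth inhibition vs vehicle ctrl.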

SMILES | growth inhibition
CC(O)CN1C(=O)c2cccc3cc([N+](=O)[O-])cc(c23)C1=O (stereo not drawn) | 78% (active)
Cc1cc(SC#N)ccc1O | 91% (active)
Cn1c(COc2ccc(/C=N/NC(=O)CCC(=O)N/N=C/c3ccc(OCc4c[n+]5ccccc5n4C)cc3)cc2)c[n+]2ccccc12 | 55% (inactive)
COC1=C(N=[N+]=[N-])C(=O)c2ncccc2C1=O | 95% (active)
CCN(CC)c1ccc(N=Nc2cc(S(=O)(=O)O)ccc2O)c(O)c1 | 73% (active)
O=C1C(C(O)(C(F)(F)F)C(F)(F)F)CCC1C(O)(C(F)(F)F)C(F)(F)F (stereo not drawn) | 33% (inactive)
COc1nc(N)c(N=CC(OC(C)=O)C(OC(C)=O)C(COC(C)=O)OC(C)=O)c(=O)n1C (stereo not drawn) | -9% (inactive) and -4% (inactive) and -19% (inactive)
CN(C)CCNC(=O)c1cccc2nc3c(ccc4ccccc43)nc12 | 94% (active)
O=S(=O)(CCC[C@H]1[C@@H](CCOCc2ccccc2)C2CCCN1O2)c1ccccc1 (stereo partly drawn) | -11% (inactive)
CCC(C)/C(C)=N/NC(N)=O (stereo not drawn) | 30% (inactive)
Nc1c([N+](=O)[O-])cc2c3c(cccc13)CC2 | 81% (active)
CC1=Cc2ccc(C)cc2C(=O)C1=O | 99% (active)
C=Cc1c(C)c(O)cc2c1-c1ccc(O)c(C)c1CC2 | 75% (active)
NCC(O)CSCc1ccc(Cl)cc1 (stereo not drawn) | 5% (inactive)
C[n+]1c(-c2ccc(NC(=O)c3ccc(C(=O)Nc4ccc(-c5cn6ccccc6[n+]5C)cc4)cc3)cc2)cn2ccccc21 | 98% (active)
Nc1ccccc1SSc1ccccc1N | 99% (active) and -9% (inactive)
CCCCCCCCCCCC[N+](C)(C)C | 98% (active) and 96% (active) and 99% (active)
CNC(=O)OCc1c(COC(=O)NC)c(C)n(-c2ccc(Cl)c(Cl)c2)c1C | 97% (active)
[O-]c1c2cc(-[n+]3c(-c4ccccc4)cc(-c4ccccc4)cc3-c3ccccc3)cc1COCCOCCOCCOCCOC2 | 35% (inactive)
C[Si](C)(C)Cc1ccccc1C(=O)O | 80% (active)

same assay, conditions: S. cerevisiae rad50 strain growth inhibition; at 50.0 µM; stronger effect = higher value

SMILES | growth inhibition
COc1ccc(/C=C2\CCc3ccccc3C2=O)cc1OC | 83.3% (active)
CC(C)c1ccc(O)c(=O)cc1 | 91.8% (active) and 92.7% (active) and 92.8% (active)
OCC(O)C(O)C(O)C(O)c1nc2ccccc2[nH]1 (stereo not drawn) | 4% (inactive) [middle of 5 runs]
CC(=O)CC[N+](C)(C)C | 0.7% (inactive)
O=C(O)[C@H]1[C@@H](C2CCCCC2)O[C@@H](C2CCCCC2)O[C@H]1C(F)(F)F | 88.1% (active)
CN(NC(=O)/C(=C/C=C/c1ccccc1)NC(=O)c1ccccc1)C1=C(Cl)C(=O)[N+](c2ccccc2)=CC1 | 58.1% (inactive)
CCCCOc1ccc(Nc2c3ccccc3nc3ccccc23)cc1 | 90.7% (active)
N#C/C(=C1C=C/C(=N\O)C(Cl)=C\1)c1ccccc1 | 55.8% (inactive)
COc1ccc(C(=O)OCCc2ccccc2)cc1 | -7.35% (inactive)
Cc1c2ccncc2c(C)c2c1oc1ccccc12 | 39.2% (inactive)
CCCC#CCOC(=O)c1cc([N+](=O)[O-])cc([N+](=O)[O-])c1 | 99.5% (active)
Nc1nc(Nc2ccccc2)nc(Nc2ccccc2)n1 | 93.5% (active)
COc1ccc(/C=C2\S/C(=N/Nc3nc(-c4ccccc4)cs3)NC2=O)cc1OC | 95.2% (active)
CCCCCCCCCCCC[N+](C)(C)Cc1ccccc1 (tested in a mixture with another compound) | 98% (active) and 99.6% (active) and 97.7% (active)
CC(O)CN1C(=O)c2cccc3cc([N+](=O)[O-])cc(c23)C1=O (stereo not drawn) | 50.9% (inactive)
Cc1cc(SC#N)ccc1O | 92.6% (active) and 86.2% (active) and 91.6% (active)
Cn1c(COc2ccc(/C=N/NC(=O)CCC(=O)N/N=C/c3ccc(OCc4c[n+]5ccccc5n4C)cc3)cc2)c[n+]2ccccc12 | 49.1% (inactive)

SMILES | growth inhibition
COC1=C(N=[N+]=[N-])C(=O)c2ncccc2C1=O | 82.2% (active)
CCN(CC)c1ccc(N=Nc2cc(S(=O)(=O)O)ccc2O)c(O)c1 | 29.2% (inactive)
O=C1C(C(O)(C(F)(F)F)C(F)(F)F)CCC1C(O)(C(F)(F)F)C(F)(F)F (stereo not drawn) | 22.3% (inactive)
CN(C)CCNC(=O)c1cccc2nc3c(ccc4ccccc43)nc12 | 90% (active)
O=S(=O)(CCC[C@H]1[C@@H](CCOCc2ccccc2)C2CCCN1O2)c1ccccc1 (stereo partly drawn) | -4.6% (inactive)
CCC(C)/C(C)=N/NC(N)=O (stereo not drawn) | 58.2% (inactive)
Nc1c([N+](=O)[O-])cc2c3c(cccc13)CC2 | 87.2% (active)
CC1=Cc2ccc(C)cc2C(=O)C1=O | 99.1% (active)
C=Cc1c(C)c(O)cc2c1-c1ccc(O)c(C)c1CC2 | -24.6% (inactive)
NCC(O)CSCc1ccc(Cl)cc1 (stereo not drawn) | 0.9% (inactive)
C[n+]1c(-c2ccc(NC(=O)c3ccc(C(=O)Nc4ccc(-c5cn6ccccc6[n+]5C)cc4)cc3)cc2)cn2ccccc21 | 74.8% (active)
Nc1ccccc1SSc1ccccc1N | 99.4% (active) and 99% (active) and 99.3% (active)
CCCCCCCCCCCC[N+](C)(C)C | 49.9% (inactive) and 80.2% (active) and 39.5% (inactive)
CNC(=O)OCc1c(COC(=O)NC)c(C)n(-c2ccc(Cl)c(Cl)c2)c1C | 89.6% (active)
[O-]c1c2cc(-[n+]3c(-c4ccccc4)cc(-c4ccccc4)cc3-c3ccccc3)cc1COCCOCCOCCOCCOC2 | 59.1% (inactive)
C[Si](C)(C)Cc1ccccc1C(=O)O | 97.7% (active)

Source: PubChem BioAssay (NCI)
